Reference: the supplement of paper PMC12632987

T1: USP38, Q8NB14
T1 chain: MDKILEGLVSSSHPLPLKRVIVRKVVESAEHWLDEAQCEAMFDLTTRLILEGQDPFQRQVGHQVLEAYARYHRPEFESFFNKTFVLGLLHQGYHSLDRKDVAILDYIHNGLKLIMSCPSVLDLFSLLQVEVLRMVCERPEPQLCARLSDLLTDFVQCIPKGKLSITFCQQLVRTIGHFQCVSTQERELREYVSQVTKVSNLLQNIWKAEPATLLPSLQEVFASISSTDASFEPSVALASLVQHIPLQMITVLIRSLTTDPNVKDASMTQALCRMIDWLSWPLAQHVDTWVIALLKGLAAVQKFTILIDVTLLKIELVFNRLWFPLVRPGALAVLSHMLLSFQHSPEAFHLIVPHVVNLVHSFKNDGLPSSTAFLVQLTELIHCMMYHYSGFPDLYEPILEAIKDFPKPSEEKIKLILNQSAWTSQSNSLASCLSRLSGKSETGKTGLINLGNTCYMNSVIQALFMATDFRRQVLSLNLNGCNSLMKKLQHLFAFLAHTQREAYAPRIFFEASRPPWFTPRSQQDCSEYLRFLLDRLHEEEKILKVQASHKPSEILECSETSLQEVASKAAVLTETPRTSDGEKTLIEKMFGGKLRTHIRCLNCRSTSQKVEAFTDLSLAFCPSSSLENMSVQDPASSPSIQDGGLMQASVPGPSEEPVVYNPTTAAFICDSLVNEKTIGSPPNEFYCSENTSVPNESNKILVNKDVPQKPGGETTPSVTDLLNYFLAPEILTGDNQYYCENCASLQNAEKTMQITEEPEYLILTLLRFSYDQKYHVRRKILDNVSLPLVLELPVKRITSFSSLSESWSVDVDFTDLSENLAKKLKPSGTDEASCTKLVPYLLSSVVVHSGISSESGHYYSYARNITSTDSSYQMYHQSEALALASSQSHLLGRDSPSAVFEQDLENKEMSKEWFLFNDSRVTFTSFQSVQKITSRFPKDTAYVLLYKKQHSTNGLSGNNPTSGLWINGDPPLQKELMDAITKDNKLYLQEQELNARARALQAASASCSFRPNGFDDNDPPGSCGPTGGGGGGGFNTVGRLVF

B1: usp_38_diff_out_3_136_526 (protein)
chain: SVAAVKAQIKALEATARALKEDMLKLVEELLKDPNVTPEDLESLKKIVLDSFDDIIKEVEELAKKYPEVKEEAEKAIKKIEEYRDEVKKAFDEAIKEKKA
B2: usp_38_diff_out_2_35_490 (protein)
chain: MEEEEAFRKKVKEELDKMQDEAHEATTETLELLAEADAPLERFDELMRKYDEFMEAAAKTYKLIEEGASKEEIEKALKEAREKYKEFMEFAEKLKKEVAA
B3: usp_38_diff_out_2_61_509 (protein)
chain: SEELKKKAEEIEKLLREARELIAEARAGLDTRDPAELRALLREAERVLDEAIDLLVEFYEEAVEAGDEEALKKADELWDELGRAAKELRELRERLTERVR
B4: usp_38_diff_out_2_35_491 (protein)
chain: AAAEAARREEIRRRIDEMVDEANELTAETLEKLAEADAPDEKFEELFEAYDELMRLLARTYRLIREGAPLEEIERALEEAERKLEEFKKLAEELKKEAEE
B5: usp_38_diff_out_2_113_474 (protein)
chain: DPEERRKEAELYRDIILEGAEQLLRLAKAGRLTPDRTKVMLGGIVHAAEEAYELDPSVKPTIEEVIKKLEEVYELVKDKNPEVAAEIKEAIEKLKEILKK
B6: usp_38_diff_out_2_61_511 (protein)
chain: NKELEEQIKEIKKLIEEAKKLVEELEALLDTADEATLEKLLEEAEKVLNKAIDLLVQAFEQAHEAGDEEALKQLDELWDELGKVAARLREARERLTRRRR
B7: usp_38_diff_out_3_136_519 (protein)
chain: STEEVKEEIKRLEATAESMKESTLKLIEELSKDPNVTPEDVEELKKVVLSAFQDLKDDVKALKEAHPEVKEEADKAEAKIEAYKAEVEAAFDALIAEKKA
B8: usp_38_diff_out_2_61_510 (protein)
chain: NKELEKMIKEIEAKIKEAKALVDELEAGLDTLDEETLEALLAEARAVLDEAIDLLVKAYELAHELDDKEALERLDKLWDELGEVAARLREARERFTRRRR
B9: usp_38_diff_out_2_141_476 (protein)
chain: SEADELFREAFEREARAVAEEARKLIPKRLAIAERLAARGDLASLEERRTRVRAQAGAFRAMAEELEEMGGRPEVIELLRATAAELEEAAARIEELIAKL
B10: usp_38_diff_out_2_61_512 (protein)
chain: SEELEEKAKKIKELIEEAKKLVEEIEKELDTADLAELEKKLKEAEEVINKAIDELEELYKKAVLLGDEEAIKKANELWDELGEVAARYNEVRRRLTERKL
B11: usp_38_diff_out_2_35_492 (protein)
chain: SEEEEKAREEARKEIDELTDELNKTTSETLEALAEADAPLEKFDELMAKYSEAARALAATYKLIQEGAPLEEIEKALKEAKEAVEAFKKFAEELLKEAKA
B12: usp_38_diff_out_3_124_513 (protein)
chain: AEAEKLAKELDKALKELEKLIKEAEKELDKDPEKLKKLLEEADETLDRAAGLYMQLHELAAEDPSTRPLLKKAREKANKVIDRYTEVRTKALERLAELEE
B13: usp_38_diff_out_3_136_523 (protein)
chain: MLEEVRERVRRLEETAVSLKESMLKLIEELKKDPNVTPEDVEELRKVVLDAFDSLKAEVKEIQERYPEVKEEAEKALETIEKKKKEVDKAFEELIKEKKA
B14: usp_38_diff_out_3_124_514 (protein)
chain: SRAEALFAKLKELLAKAEELIKKAEEELDKNLEELKKLLEELDKVMDEASRVFMELHELAAEDPAHRPLLKEARAASNKVVTRYTEVVLKALERLAEAEE
B15: usp_38_diff_out_3_124_515 (protein)
chain: AEAEALLAELEELLERAEELIERAEEELDGDLERLRELLEELDEVLDELSAVFMRLHELAAEDPSHRPLLKEARKRSNEVITRATEVRLRALERLAEAAE
B16: usp_38_diff_out_2_35_489 (protein)
chain: SEEEEEFRREARERLDKLADEVNDTTRETLEALAEADAPLEEIERVLEESDKAFKAIAEAYRLIREGASREEIEEALKKAEEKVKEFKKYAEEVLKRLKE
B17: usp_38_diff_out_3_65_529 (protein)
chain: KVEEEIKKAKKYLEEARKIIEELKEKVKTDPTITEEEVNEMLDEAADLIVKAGEALRKARKLNPDEEQKKEIEKLEKELDELIDEYTEAGREAFLAVGER
B18: usp_38_diff_out_2_35_494 (protein)
chain: SSAERAAREALLAEIDAKIDEAVALTREALELLAEINAPEEEFDELFKTYDAAMTALTTAARLVREGAPQEEIEKAKAKAEAALAKLKALLEEAKKRAKE
B19: usp_38_diff_out_3_65_528 (protein)
chain: GVEELLARAEEALRRLEEVIREAEEALKRAEELSAEELDELIRRATRVALEAERIRRELRRAGDSPEIRAAIARLEEAIERLNEVIERLTEALTAKLIAE
B20: usp_38_diff_out_2_113_472 (protein)
chain: DPEEKKKEAELYKDIITEGADQLLELAKKGKLTPDRTAVMTAGIVHAAEVAYELDPSVKPTIEEVIKKLEEVYELVKDKNPEVAKIIEEAIKKLKEILKK
B21: usp_38_diff_out_3_136_524 (protein)
chain: ATAAAKAQIKALEATAKALKEDSLKLVKELLEDPNVTPEDLESLKKIVLSSFDDLIAEVKAIKAAHPEVAAEADKAIKAIEEYKKEVEKAFNEAIAKKKA
B22: usp_38_diff_out_3_136_525 (protein)
chain: SVAEAREQIKALEATAKALKESMLKLVEELLKDPNVTPEDLRELKEIVLDSFEDIKAEVEKIKKAHPEVKAEADAAIKKIEAYKKEVEAAFDAAIAAKEA
B23: usp_38_diff_out_3_124_517 (protein)
chain: SRADELAAEARATLAELNATLAELEAALDTDLERARELAARADELLARLSGLLLELRDLAREDPRYRPTLKELEAEANAAIDRYTELMTRLFEKEAEAAA
B24: usp_38_diff_out_3_124_518 (protein)
chain: SEAEELVAKAKELLEKLTKVLEEAEKALDKDLEKAEKLLKEADELLTELSAALLRLRDLAMADPSWRPALKEIEAKANEVIDKYTEVATKFFEKKAEAQE
B25: usp_38_diff_out_2_35_493 (protein)
chain: SMEERREREERLKEIGARIDEAHELTREALELLAEIDAPQERFDRLFATYDAAMRALTAEARAVREGAPQEEIDRLRAEAEAALAELKALLAEARKLAAE
B26: usp_38_diff_out_3_124_516 (protein)
chain: MKAEKLYEELKKLLKEIEKLIKEAKKELNKDLEELKKLLKELDKKLDELSKVFMELHELAAEDPRYRPLLKEARKESNKVITEATKVKLEALERLAEEEE
B27: usp_38_diff_out_2_61_508 (protein)
chain: SEELEEKLEEVRRLLEEARRLIEELRRRLDTADEATLRALLREAESVLNEAIDLLIEVYNEAHELGDEETLEKADELWDELGRVAAELRRAREEFTDRVR
B28: usp_38_diff_out_2_113_475 (protein)
chain: DPEVREEIREAALSNLLSSLEELLKIAKENRRSEETMRMMVRGVIEAALELIRELNLPEEDVKKILELLEEVRKALAEKNPELAKLAQEGIEELRKAAEE
B29: usp_38_diff_out_2_61_507 (protein)
chain: SAELQAQAERIEALLAQAEALIAELEAQLDTADEATLRALLAEAQAVLDEAIDLLVELYLRAHEAGDEEALAQADALWDRLGAVAARLRRAREALTDRLS
B30: usp_38_diff_out_3_136_522 (protein)
chain: SVAAVKAEIERLKATADEMKKSTLRLIAELSKDPNVTPEDVESLKKVVLDSYQDLKDDVKALKAANPEVAAQADAALAAIDANAAEVKAAFDALLKEKKA
B31: usp_38_diff_out_3_136_527 (protein)
chain: ATAAVRARIRALEETARELKRSSLRLVEELLKDPNVTPEDLEELRKIVLDSFRDLEEEVRRLAAAEPAVAEEARRAEEEIRRYREEVERAFEEAIAAKKA
B32: usp_38_diff_out_3_65_530 (protein)
chain: KVEEKLKEAEEHLEKAEELVEELRRLTEEDPTLTADEVVEMLDKIDDELVAAGKAIEEAKKLNPTPEQKKKIEELEKRLDELIDRRIEAAEEAFLRVGEA

Target: T1, USP38, Q8NB14
Test: median log2 fold change of GCK-ALFA target abundance (FLAG IP / Myc IP barcode read proportion) (log2 ratio); each designed protein is fused to an ALFA-tag nanobody in HEK293 cells to bring the named protein to FLAG-tagged glucokinase (GCK); Myc marks an untargeted standard; higher = target protein stabilised (more abundant)
Conditions: target protein: 3xFLAG-MCP-GCK-ALFA reporter; HEK293 landing pad (RPLP)
In short: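 Sequencing of reverse-transcribed, amplified circular RNA barcodes from anti-FLAG and anti-Myc immunoprecipitates provided the readout for an ALFA-nanobody-fused binder library recombined into HEK293 landing-pad cells. Those cells were induced with 2 μg mL^−1 doxycycline, transfected with a plasmid expressing a FLAG-tagged target and a Myc-tagged standard, and lysed after 48 h. Target abundance is the per-binder median log2 ratio of FLAG to Myc barcode read proportions. Only barcodes at a proportion of ≥10^−7 in both replicates and binders with ≥3 barcodes per replicate were kept, with a 10^−6 pseudocount added before the two replicates were pooled.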

| Binder | median log2 fold change |
| --- | --- |
| B1 | 0.0442 |
| B2 | 0.00989 |
| B3 | 0.28 |
| B4 | 0.305 |
| B5 | -0.0131 |
| B6 | 0.412 |
| B7 | 0.188 |
| B8 | 0.4 |
| B9 | -0.698 |
| B10 | 0.151 |
| B11 | 0.112 |
| B12 | -0.564 |
| B13 | -0.217 |
| B14 | -0.179 |
| B15 | 0.0853 |
| B16 | 0.192 |

| Binder | median log2 fold change |
| --- | --- |
| B17 | 0.0941 |
| B18 | -0.0997 |
| B19 | 0.193 |
| B20 | 0.269 |
| B21 | -0.221 |
| B22 | -0.268 |
| B23 | -0.553 |
| B24 | -0.761 |
| B25 | -0.077 |
| B26 | 0.0275 |
| B27 | -0.394 |
| B28 | 0.205 |
| B29 | -0.299 |
| B30 | -0.0509 |
| B31 | -0.205 |
| B32 | 0.137 |
